# Test results from PubChem BioAssay (NCATS).
# Several values for one entry are separate records, joined by “and”; a condition that tells them apart may be missing. Equal values may be shown once. A number with no mark means an inactive call. Records with an inconclusive call do not appear. A call without a number means that no potency is given here. Activity calls are given as the source filed them. Unless noted, the call rests on the fitted dose curve; in most records, active means well fitted curve in the direction sought with a large enough effect; inconclusive means small, poorly fitted or top-dose-only effect, or another doubt; inactive means no such curve, though single readings can be large; an effect the other way counts as inactive or inconclusive.
# Tests used:
# [1] = Cell Viability - HepG2 (AID 433; calls by dose curve;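 further: potency means the concentration at half of the fitted maximal effect; potency for ATP loss meaning cytotoxicity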); settings: qHTS
# How it was run: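 Read-out is luciferase-based quantitation of cellular ATP as a measure of viable HepG2 cells after 40 h treatment at 37 °C. Signal decrease is scaled between DMSO-only and 100 uM tamoxifen controls, with AC50 fitted by the Hill equation.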
# [2] = Cell Viability - MRC5 (AID 434; calls by dose curve;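 further: potency means the concentration at half of the fitted maximal effect; potency reflects cytotoxicity seen as loss of intracellular ATP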); settings: MRC5 lung fibroblast viability, qHTS
# How it was run: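 qHTS cytotoxicity in human lung fibroblast MRC5 cells; 40 hr treatment, 37 °C; cellular ATP by luciferase luminescence; DMSO = 0%, 100 uM tamoxifen = 100% inhibition; Hill-fit AC50.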
# [3] = molecular target: Mitogen-activated protein kinase 10 (Mus musculus) (UniProt Q61831); experiment: JNK3 AlphaScreen Assay (AID 530; active means well fitted curve in either direction with a large enough effect, not every such curve was filed as active;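 further: kinase came from lysate of stimulated human HepG2 cells; signal reports phosphorylation of biotinylated GST-cJun 1-79 at Ser73 with 10 µM ATP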); settings: JNK3 lysate, c-Jun phosphorylation; series mostly up to 57.1 µM
# How it was run: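 Compound titrations were preincubated 15 minutes at room temperature with substrate, antibody and pre-activated JNK3-containing HepG2 lysate. Reactions were started with 10 uM ATP and stopped with EDTA-containing bead buffer for AlphaScreen detection.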
# [4] = Cell Viability - NIH 3T3 (AID 541); settings: NIH 3T3 cell viability, qHTS; activity change, negative = cytotoxicity: at 92.2 µM (top of the series); further: nearly all actives have a fitted effect of over 25% in size
# How it was run: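 Luminescent ATP signal (CellTiter-Glo) served as the viability read-out after NIH 3T3 cells were exposed to compounds over a concentration range for 40 hr at 37 °C. Hill-equation modelling of concentration-response data gave AC50.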
# [5] = Cell Viability - HUV-EC-C (AID 542); settings: HUV-EC-C endothelial cell viability, qHTS; series mostly up to 92.2 µM; further: nearly all actives have a fitted effect of over 35% in size
# How it was run: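 qHTS cytotoxicity: HUV-EC-C, 1000 cells/well, 5 hr settle, compound 40 hr 37 °C, CellTiter-Glo, luminescence. AC50 via Hill equation.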
# [6] = Cell Viability - SH-SY5Y (AID 544); settings: SH-SY5Y neuroblastoma cell viability; viability change, negative = cytotoxic: at 92.2 µM (top of the series); further: nearly all actives have a fitted effect of over 55% in size
# How it was run: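 Luminescent ATP read-out (CellTiter-Glo) measures loss of viable SH-SY5Y neuroblastoma cells after 40 hr compound exposure at 37 °C. AC50 values derive from standard Hill modelling of qHTS concentration-response data.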
# [7] = Cell Viability - Renal Proximal Tubule (AID 545); settings: renal proximal tubule cells viability; at 91.7 µM (top of the series), primary cells of rat origin unless noted; further: nearly all actives have a fitted effect of over 40% in size
# How it was run: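 Luminescent ATP signal (CellTiter-Glo) served as the viability read-out after 40 hr compound exposure of freshly isolated rat proximal tubule cells at 37 °C. Concentration-dependent ATP loss was fitted with the Hill equation to give AC50.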
# [8] = Cell Viability - Mesenchymal (AID 546); settings: mesenchymal cells viability, qHTS; series mostly up to 91.7 µM;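 further: cells exposed to compound for 40 hours before reading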
# How it was run: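 AC50 values reflect the drop in intracellular ATP in a human kidney mesenchymal line derived from normal glomeruli. Treatment lasts 40 hr at 37 °C in complete medium, and the signal comes from CellTiter-Glo luminescence.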
# [9] = Cellular Toxicity (caspase-3) Jurkat (AID 655); settings: Jurkat caspase-3 activation, luminescence, DMSO = 0%, tamoxifen = 100%; at 92.2 µM (top of the series);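 further: cells exposed to compound for 16 h at 37 °C before reading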
# How it was run: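 5000 Jurkat cells/well; compound 16 hr, 37 °C; Caspase-Glo 3/7 added, 20 min RT; luminescence read. Norm: DMSO = 0%, tamoxifen 100 uM = 100%. AC50, Hill model.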
# [10] = Cellular Toxicity (caspase-3) HUV-EC-C (AID 656); settings: HUV-EC-C cells, caspase-3 activation (apoptosis), vehicle = 0, 100 µM tamoxifen = 100%; series mostly up to 92.2 µM
# How it was run: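 qHTS; HUV-EC-C, 1000 cells/well; 5 hr settle, 16 hr cmpd, 37°C; Caspase-Glo 3/7, 20 min RT; luminescence. Norm: DMSO = 0%, tamoxifen 100 uM = 100%. Hill-fit AC50.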
# [11] = Cellular Toxicity (caspase-3) SHSY5Y (AID 657); settings: SH-SY5Y caspase-3 activation, DMSO zero, 10 µM staurosporine = 100%; series mostly up to 91.7 µM;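 further: cells exposed to compound for 16 hours at 37 °C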
# How it was run: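 qHTS, SH-SY5Y, 1500 cells/well, 5 h pre-incubation 37 °C; compound 16 h 37 °C; Caspase-Glo 3/7 1 h RT; luminescence. Norm.: DMSO = 0, 10 uM staurosporine = 100%. Hill fit → AC50.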
# [12] = Cellular Toxicity (caspase-3) BJ (AID 658); settings: BJ fibroblasts, luminescence, normalized: DMSO 0%, staurosporine 100%; series mostly up to 91.7 µM
# How it was run: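 Readout: Caspase-Glo 3/7 luminescence increase in BJ cells after 16 hr treatment at 37 °C. Staurosporine and tamoxifen served as positive controls; AC50 values came from Hill modelling of data normalized to DMSO and 10 uM staurosporine.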
# [13] = Cellular Toxicity (caspase-3) MRC-5 (AID 659); settings: MRC-5 cells, luminescence, normalized: DMSO 0%, 10 µM staurosporine 100%; series mostly up to 91.7 µM
# How it was run: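 Concentration-dependent caspase 3/7 activation is measured in human normal lung fibroblasts (MRC-5) following 16-hour treatment. AC50 values come from standard Hill-equation modeling of luminescence normalized to DMSO and 10 uM staurosporine.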
# [14] = Cellular Toxicity (caspase-3) SK-N-SH (AID 661); settings: SK-N-SH caspase-3 activation, qHTS, DMSO as zero, staurosporine as full; series mostly up to 91.7 µM
# How it was run: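 Human neuroblastoma SK-N-SH, 1500 cells/well, 5 hr pre-incubation, then compound 16 hr, 37 °C. Caspase-Glo 3/7 reagent, 1 hr RT, luminescence. Norm. to DMSO/10 uM staurosporine; Hill-fit AC50.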
# [15] = Cellular Toxicity (caspase-3) H-4-II-E (AID 663); settings: H-4-II-E rat hepatoma, scaled: DMSO 0%, 100 µM tamoxifen 100%; series mostly up to 92.2 µM;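 further: cells exposed to compound for 16 hr before readout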
# How it was run: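 Apoptosis induction is scored as increased luminescence from caspase 3/7 substrate cleavage in rat hepatoma H-4-II-E cells exposed to compound for 16 hr. Activity is scaled between DMSO and 100 uM tamoxifen.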
# [16] = Cellular Toxicity (caspase-3) N2a (AID 665); settings: N2a cells, luminescence, normalized: DMSO 0%, 10 µM staurosporine 100%; at 92.2 µM (top of the series);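 further: compound exposure lasted 16 h at 37 °C before readout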
# How it was run: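 N2a cells, 1500/well, 5 h settle at 37 °C; cpd 16 h, 37 °C; Caspase-Glo 3/7, 1 h RT; luminescence. Norm: DMSO = 0, 10 uM staurosporine = 100%. AC50, Hill fit.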
# [17] = molecular target: Cytochrome P450 3A4 (Homo sapiens) (UniProt P08684); experiment: qHTS Assay for Inhibitors and Substrates of Cytochrome P450 3A4 (AID 884); settings: recombinant CYP3A4, Luciferin-PPXE luminescence; series mostly up to 57.1 µM; further: nearly all actives have a fitted effect of over 50% in size; further: potency means the concentration at half of the fitted maximal effect
# How it was run: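 20 nM human CYP3A4 with 25 uM Luciferin-PPXE (at KM) in 200 mM KPO4, preincubated 10 min with compound; NADPH regeneration started a 60 min RT reaction. Luciferin detected by luminescence, normalized to 57 uM ketoconazole as full inhibition.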
# [18] = qHTS Assay for Identification of Small Molecule Inducers of Hypoxia Response (AID 2120; active means well fitted curve in the direction sought with a large enough effect in the signal ratio, with a control signal flat, not every such curve was filed as active; the % refers to the signal ratio); settings: hypoxia response reporter cells, beta-lactamase ratio readout; series mostly up to 104 µM
# How it was run: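 ME-180 HRE-bla cells plated in Opti-MEM/0.5% dialyzed FBS, rested 4-5 h, then dosed with compound titrations by pin tool. After 17 h at 37 degrees C, CCF4 dye loaded 2.5 h at RT; 460/530 nm ratio gave %Activity and AC50.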
# [19] = qHTS assay for small molecule agonists of the antioxidant response element (ARE) signaling pathway measured by Nrf2-dependant transcriptional activity - cell viability counter screen (AID 720653; active means well fitted curve in the direction sought with a large enough effect in the repeat runs; an effect the other way counts as inactive or inconclusive); settings: ARE-bla HepG2 viability, CellTiter-Glo ATP luminescence, 16 h; active compounds read low
# How it was run: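 Cytotoxicity counter screen: intracellular ATP quantified by CellTiter-Glo luminescence in the same ARE-bla HepG2 plates, after 16 h compound exposure and a 2 h beta-lactamase substrate step.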
# [20] = qHTS assay for cell viability of HEK293 cells (AID 743288); settings: ATP luminescence (CellTiter-Glo), 18 h; max response: active compounds read low; further: nearly all actives have a fitted effect of over 50% in size
# How it was run: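 HEK293 parental, 2,000 cells/well; ≥5 h pre-incubation 37 C; pintool compound addition; 18 h, 37 C; CellTiter-Glo 30 min RT; luminescence read.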
# Chain of Cytochrome P450 3A4 (Homo sapiens) (P08684 whole entry, looked up): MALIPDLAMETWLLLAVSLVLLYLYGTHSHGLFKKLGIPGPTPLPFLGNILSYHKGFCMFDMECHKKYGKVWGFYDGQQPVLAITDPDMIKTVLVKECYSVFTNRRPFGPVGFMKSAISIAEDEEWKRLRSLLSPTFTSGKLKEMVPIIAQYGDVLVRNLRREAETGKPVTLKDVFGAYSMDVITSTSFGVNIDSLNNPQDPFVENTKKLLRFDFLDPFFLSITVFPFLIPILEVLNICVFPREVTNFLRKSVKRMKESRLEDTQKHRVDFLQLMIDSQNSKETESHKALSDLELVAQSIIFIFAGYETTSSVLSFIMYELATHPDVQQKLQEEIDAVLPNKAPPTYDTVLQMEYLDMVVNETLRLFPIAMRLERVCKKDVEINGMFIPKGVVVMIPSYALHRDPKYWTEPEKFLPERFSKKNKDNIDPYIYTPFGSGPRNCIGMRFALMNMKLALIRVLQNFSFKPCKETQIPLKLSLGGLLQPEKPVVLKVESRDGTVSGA
SMILES,Potency [1],Potency [2],outcome [3],"activity change, negative = cytotoxicity [4]",Potency [5],Potency [6],"activity change, negative = cytotoxicity [7]",outcome [8],caspase-3 activation [9],outcome [10],outcome [11],outcome [12],outcome [13],outcome [14],outcome [15],caspase-3 activation [16],Potency [17],outcome [18],max response [19],max response [20]
O=C(Cl)/C=C/C(=O)Cl,> 92 µM,> 92 µM,inactive,9.76%,inactive,inactive,2.59%,inactive,0.334%,inactive,inactive,inactive,inactive,inactive,inactive,-4.67%,inactive,inactive,3.07%,1.49%
CC(O)CCl (configuration not stated),> 92 µM,> 92 µM,inactive,4.45%,inactive,inactive,-0.642%,inactive,1.88%,inactive,inactive,inactive,inactive,inactive,inactive,3.17%,inactive,inactive,-0.544% and -11.8%,2.39% and -2.48%
OCC(Br)CBr (configuration not stated),> 92 µM,> 92 µM,inactive,-14.7%,inactive,inactive,0.652%,inactive,0.101%,inactive,inactive,inactive,inactive,inactive,inactive,-2.35%,inactive,inactive,-0.194%,6.86%
CCCC(=O)Cl,> 92 µM,> 92 µM,inactive,-0.413%,inactive,inactive,0.416%,inactive,-0.695%,inactive,inactive,inactive,inactive,inactive,inactive,4.05%,inactive,inactive,18.2%,0.489%
Clc1cccc(C(Cl)(Cl)Cl)n1,> 92 µM,> 92 µM,inactive,-0.893%,inactive,inactive,-6.77%,inactive,-0.503%,inactive,inactive,inactive,inactive,inactive,inactive,-0.536%,,inactive,1.86% and -5.38%,8.34% and -7.37%
CC(=O)[O-].CC(=O)[O-].O.O.O.[Pb+2],> 92 µM,> 92 µM,inactive,11.5% and -1.35%,inactive,inactive,-5.61% and -0.959%,inactive,1.15% and 0.852%,inactive,inactive,inactive,inactive,inactive,inactive,0.731% and -2.95%,inactive,inactive,-9.67% and 5.41%,-11.3% and -5.22%
O=C(Cl)C(Cl)(Cl)Cl,> 92 µM,> 92 µM,inactive,1.81%,inactive,inactive,0.33%,inactive,3.49%,inactive,inactive,inactive,inactive,inactive,inactive,0.525%,inactive,inactive,-1.42%,-17%
Clc1nc(Cl)nc(Nc2ccccc2Cl)n1,> 92 µM,> 92 µM,,-3.86%,inactive,inactive,-4.26%,inactive,0.489%,inactive,inactive,inactive,inactive,inactive,inactive,0.587%,inactive,inactive,-2.86% and -6.99%,1.75% and 3.89%
ClCBr,> 92 µM,> 92 µM,,-20.5%,inactive,inactive,-6.27%,inactive,-0.634%,inactive,inactive,inactive,inactive,inactive,inactive,-2%,inactive,inactive,-6.45%,4.95%
CCOP(=S)(OCC)Oc1ccc([N+](=O)[O-])cc1,> 92 µM,> 92 µM,inactive,-19.3%,inactive,inactive,-6.62% and -2.54%,inactive,-2.23% and 0.755%,inactive,inactive,inactive,inactive,inactive,inactive,-4.19% and -4.51%,10 µM (active) and 5.01 µM (active),inactive,-2.59% and 6.4% and 13.8%,0.0323% and -20.7% and -1.59%
